# Gal4-VP16 FLuc = inhibits Gal4-VP16 luciferase reporter, ROR gamma counter-screen. Drosophila S2 Gal4-VP16 UAS-luciferase, luminescence, 20 h. Potency, µM (doses to about 53.6 µM), without a hit: at the highest dose activity, negative = inhibition, usual class: inhibitors. hit rate 3.5% among 310,000;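 further: Gal4-VP16 expression switched on by copper sulfate through the metallothionein promoter; on the % scale 0 is the no-effect control and ±100 the full control effect; nearly all actives have a fitted effect of over 50% in size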
# KB-3-1 tox = KB-3-1 parental cell cytotoxicity | KB-3-1 viability, CellTiter-Glo ATP luminescence, 72 h | Potency, µM (titrated, usually from 46.1 µM), actives largely listed as cytotoxic | hit rate 1.4% among 400,000 | AID 1347075; further: on the % scale 0 is the no-effect control and ±100 the full control effect; nearly all actives have a fitted effect of over 60% in size
#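 Viability of parental KB-3-1 cells, measured by CellTiter-Glo luminescence, followed a 72 h incubation at 37 °C with pinned compounds in phenol-red-free DMEM containing 10% FBS.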
# KB-V1 cytotox = kills drug-selected multidrug resistant KB-V1 cells; hit rate 3.4% among 400,000; KB-V1 MDR cells viability, CellTiter-Glo, 72 h; Potency, µM (series often up to 46.1 µM), usual class: cytotoxic; further: on the % scale 0 is the no-effect control and ±100 the full control effect; nearly all actives have a fitted effect of over 60% in size
#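 Cells of the MDR subline KB-V1 are plated, dosed with compound at multiple concentrations, and incubated 72 h at 37 degrees C; CellTiter-Glo is then added and luminescence read after 10 min.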
# MCF10A rereplic = induces DNA re-replication in MCF 10a normal breast cells; MCF 10A DNA re-replication, Hoechst nuclear intensity, 48 h; Potency, µM (doses to about 46.1 µM), for the others: at the top dose activity, positive = re-replication, usual class: activators; hit rate 2.9% among 350,000; AID 624296; further: % of control where 0% means no effect; nearly all actives have a fitted effect of over 50% in size
# SW480 rereplic = induces DNA re-replication in SW480 colon adenocarcinoma cells | SW480 DNA re-replication, Hoechst DNA content imaging, 48 h | hit rate 1.8% among 340,000 | Potency, µM (titrated, usually from 46.1 µM), for the others: at the top dose re-replication activation, usual class: activators | AID 624297; further: % of control where 0% means no effect; nearly all actives have a fitted effect of over 55% in size
#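 Image-based read-out: total Hoechst fluorescence of nuclei (405 nm excitation, 500-530 nm emission), with hits raising the fraction of high-intensity nuclei. SW480 colon cells incubated 48 hr with compounds at 37 C.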
# RORgamma inh = blocks mouse ROR gamma transcriptional activity | Drosophila S2 Gal4-RORgamma UAS-luciferase reporter, 20 h | P51450 | hit rate 5.4% among 310,000 | Potency, µM (series often up to 53.6 µM), without a hit: at the highest dose activity change, negative = inhibition, actives largely listed as inhibitors | AID 2551; further: on the % scale 0 is the no-effect control and ±100 the full control effect; nearly all actives have a fitted effect of over 60% in size
# Target sequence (P51450 whole entry, looked up, the tested form may be a part): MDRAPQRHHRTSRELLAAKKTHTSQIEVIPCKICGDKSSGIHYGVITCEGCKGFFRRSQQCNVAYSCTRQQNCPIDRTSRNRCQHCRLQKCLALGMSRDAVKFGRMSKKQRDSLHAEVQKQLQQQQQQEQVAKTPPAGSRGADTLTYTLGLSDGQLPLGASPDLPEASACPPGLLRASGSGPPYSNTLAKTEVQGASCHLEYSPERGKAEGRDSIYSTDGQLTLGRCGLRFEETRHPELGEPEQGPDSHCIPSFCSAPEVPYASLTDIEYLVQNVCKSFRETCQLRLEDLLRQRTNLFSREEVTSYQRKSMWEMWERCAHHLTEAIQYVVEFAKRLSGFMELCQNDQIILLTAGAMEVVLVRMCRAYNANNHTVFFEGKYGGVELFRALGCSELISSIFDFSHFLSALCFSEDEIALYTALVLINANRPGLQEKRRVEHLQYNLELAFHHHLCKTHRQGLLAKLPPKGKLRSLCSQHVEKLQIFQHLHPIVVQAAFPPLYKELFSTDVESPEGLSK
#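 Luciferase reporter read in Schneider cells carrying Gal4-RORγ (mouse) and UAS-Photinus luciferase; cells given compound 1 h before 700 uM copper sulfate induction, then incubated 20 h at ambient temperature.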
# An asterisk follows results filed as active; i = inactive; ? = inconclusive; / = no result given; [ ] = dose if it differs, or a comment. Sampled rows, rich in hits. Any-hit rate of the full collection: about 10%. The call rests on the fitted dose curve; in most records, active means well fitted curve in the direction sought with a large enough effect; inconclusive means small, poorly fitted or top-dose-only effect, or another doubt; inactive means no such curve, though single readings can be large; an effect the other way counts as inactive or inconclusive. Potency means the concentration at half of the fitted maximal effect.
SMILES,Gal4-VP16 FLuc,KB-3-1 tox,KB-V1 cytotox,MCF10A rereplic,SW480 rereplic,RORgamma inh
COC(=O)c1ccc(/C(O)=C(\C#N)c2nc3ccccc3s2)cc1,0%,i,8.2µM*,-1%,1%,-23%
O=c1c(-c2ccccc2)nc2cnc(N3CCNCC3)nc2n1-c1ccccc1,-19%,/,/,/,/,2%
CCc1ccccc1Nc1nn2c(=O)c3ccc(C(=O)NCCc4ccccc4)cc3nc2s1,/,i,i,/,/,/
CCn1c(CNC(=O)COc2ccc(C(C)C)cc2)nnc1SCC(=O)Nc1ccccc1C(C)C,20µM*,i,?,?,0%,31%
Cc1cccc(COc2ccc(/C=N/NC(=O)c3nnn(-c4nonc4N)c3COc3ccc(F)cc3)cc2)c1,-5%,?,i,15µM*,?,0%
COc1ccc2nc(Cl)c(/C=N/Nc3ccccn3)cc2c1,?,i,i,?,?,11µM*
Cc1cc(C)c2c(=O)cc(C(=O)Nc3sc4c(c3C(=O)NCC3CCCO3)CCCC4)oc2c1 (stereo not given),/,i,i,/,/,/
COc1ccc2c(c1)c[n+](C)c1c3cc(OC)c(OC)cc3ccc21,/,2.9µM*,i,/,/,/
O=c1[nH]c(=O)n(C2CCCCC2)c(O)c1C1=Nc2ccccc2SC(c2ccccc2)C1 (stereo not given),/,i,i,/,/,/
COc1cccc(-c2cn3ncsc3n2)c1,/,i,i,/,/,/
O=C1C(=Cc2ccccc2O)SC(=S)N1CCCN1CCOCC1,/,i,i,/,/,/
COc1ccccc1-c1csc(C(O)c2cccc(Cl)c2)n1 (stereo not given),/,i,i,/,/,/
O=C(COC(=O)COc1ccc(Br)cc1)NNC(=O)c1ccccc1,/,i,i,-5%,8%,/
COc1cccc(CNCc2cccn2-c2nnc(N3CCN(c4ccccc4)CC3)s2)c1,/,i,?,/,/,/
c1ccc(CNc2nnnn2-c2ccccc2)cc1,-13%,?,21µM*,14%,-3%,?
CC(C)C[C@@H](CC(=O)N[C@@H](CCCN)CC(=O)N[C@@H]1CCCC[C@H]1C(=O)N[C@H](CC(=O)N[C@@H](CCC(=O)O)CC(=O)O)Cc1c[nH]c2ccccc12)NC(=O)[C@@H]1CNCC[C@H]1N,5%,/,/,/,/,3%
O=C(NCc1ccccc1Cl)C1CCN(S(=O)(=O)Cc2ccccc2)CC1,/,i,i,/,/,/
CCS(=O)(=O)N1Cc2ccccc2CC1C(=O)Nc1nc2c(C)cccc2s1 (stereo not given),5.6µM*,i,2.9µM*,-32%,7%,3.5µM*
Cc1ccc(NC(=S)NCc2ccc(S(N)(=O)=O)cc2)c(C)c1,-7%,i,i,-4%,-4%,19%
CCOC(=O)c1[nH]c2ccc(OC)cc2c1NC(=O)OC,3%,i,i,-5%,-8%,13%
Cc1ccc(-c2nc(NC(=O)c3nn(C)cc3[N+](=O)[O-])sc2C)cc1,-4%,4.6µM*,?,?,1%,-2%
CC(=O)N1CCc2c(sc3c2c(=O)n(-c2ccc(C)cc2)c(=O)n3Cc2ccccc2C)C1,/,i,i,/,/,/
C(=C\c1ccco1)/c1ccc2ccccc2n1,4%,i,i,18µM*,-24%,12%
O=C(O)c1ccc(N/N=C/c2cc(Br)cs2)cc1,1µM*,i,?,-21%,-2%,6.3µM*
C[C@H](CO)N1C[C@H](C)[C@H](CN(C)S(=O)(=O)c2ccc3ccccc3c2)OCc2cnnn2CCCC1=O,/,i,i,/,/,/
SMILES,Gal4-VP16 FLuc,KB-3-1 tox,KB-V1 cytotox,MCF10A rereplic,SW480 rereplic,RORgamma inh
COc1ccc(N2CCN(C(CNC(=O)C(=O)NCc3ccc(F)cc3)c3cccnc3)CC2)cc1 (stereo not given),/,i,i,/,/,/
O=C(CSc1nc2ccc(NC(=O)CSc3nnnn3-c3ccccc3)cc2s1)Nc1ccccc1,?,i,i,?,3%,27%
C(=Nc1cccnc1)c1ccc2ccccc2n1,/,i,i,/,/,/
CC(=O)Nc1ccc(Nc2cc(C)nc3c(-c4ccccc4)cnn23)cc1,7.9µM*,?,16µM*,?,10%,13µM*
COCCN=C1NN=C(c2ccc(C)c([N+](=O)[O-])c2)CS1,-16%,?,i,-3%,-8%,13µM*
Clc1c(-c2ccccc2)nnn1-c1ccccc1,-6%,i,i,0%,1%,-12%
FC(F)(F)c1cccc(Cn2nnnc2-c2ccc(Cl)cc2)c1,-5%,?,15µM*,7%,-6%,3%
CC1N=C(SCC(=O)c2ccc(F)cc2)N2C(C)N=C(SCC(=O)c3ccc(F)cc3)N12 (stereo not given),/,i,i,/,/,/
CN(C)c1nc2c(c(=O)[nH]c(=O)n2C)n1Cc1ccccc1Br,13%,?,21µM*,4%,-4%,-9%
CCOC(=O)c1c(COc2ccccc2)oc2ccc(O)cc12,-3%,i,i,-3%,-8%,3%
O=C(C[C@@H]1C=C[C@H](NS(=O)(=O)c2ccccc2F)[C@@H](CO)O1)NCCCN1CCOCC1,/,i,i,/,/,/
CCOc1ccc2c(c1)ncn2Cc1ccccc1,1%,i,?,-7%,-2%,11µM*
COc1ccc(C(=O)C(=O)N2CCC(c3ccccc3)CC2)cn1,/,i,?,/,/,/
CCN(CC)S(=O)(=O)c1ccc2c(c1)C(=NO)c1cc(S(=O)(=O)N(CC)CC)ccc1-2,?,6.5µM*,12µM*,8.2µM*,?,16%
CCOC(=O)[C@@H]1[C@H]2COc3ccccc3[C@@H]2N2C(=O)N(c3ccc(F)cc3)C(=O)[C@@]12C,-7%,i,i,-22%,-33%,13µM*
COc1cccc(C2CC(=O)Nc3c2c(=O)n(C)c2ncnn32)c1OC (stereo not given),/,i,i,/,/,/
Cc1ccc(N2CC3=C(C2=O)C(c2ccc(Br)cc2)NC(=O)N3C)cc1 (stereo not given),/,i,?,/,/,/
CC(=O)c1ccccc1NC(=O)CN1C(=O)CS/C1=C\c1nc(-c2ccc(C)cc2)cs1,3%,i,i,4%,3%,-16%
N#Cc1c(Nc2ccccc2)sc(C(=O)c2ccc(F)cc2)c1N,-25%,i,i,?,-5%,21%
COc1ccc(CN2CCN(C(c3ccc(F)cc3)c3ccc(F)cc3)CC2)c(OC)c1OC,-13%,?,18µM*,21µM*,17%,8%[10 µM]
COc1cccc(/C=N/Nc2ncnc3c2[nH]c2ccc(C)cc23)c1OC,?,i,i,1%,6%,6.3µM*

# Source: PubChem (National Center for Advancing Translational Sciences (NCATS))
